MCF10A rereplic – inducers of DNA re-replication in MCF 10A breast cells | MCF 10A DNA re-replication, Hoechst nuclear intensity, 48 h | AID 624296 | Potency, µM (series often up to 46.1 µM), for the others: at the top dose activity, positive = re-replication, hits mostly activators | 350,000 compounds, 2.9% hits; note: potency is the fitted concentration of half-maximal effect; % of control where 0% means no effect; nearly all actives have a fitted effect of over 50% in size
IL1B secr inh – inflammasome signaling inhibition, IL-1 beta readout | AID 743279 | activity change, % at 57.5 µM | 360,000 compounds, 4.7% hits | THP-1 LPS/ATP IL-1B secretion, AlphaLISA, 16 h; hits give low values; in the data active = activity change below about -50%; inconclusive = mostly about -30% to -49%; note: % is set by controls: 0 for no effect and ±100 for the full control effect
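THP-1 cells pretreated 1 hr with compounds (up to 57.5 uM final), then stimulated with LPS (250 ng/mL final) plus ATP (1.25 mM final); secreted IL-1B measured by AlphaLISA after 16 hr, decreased signal indicating inhibition.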
RORgamma inh – blocks mouse ROR gamma transcriptional activity; P51450; Drosophila S2 Gal4-RORgamma UAS-luciferase reporter, 20 h; Potency, µM (doses to about 53.6 µM), for inactives: at the top dose activity change, negative = inhibition, usual class: inhibitors; 310,000 compounds, 5.4% hits; AID 2551; note: potency is the fitted concentration of half-maximal effect; % is set by controls: 0 for no effect and ±100 for the full control effect; nearly all actives have a fitted effect of over 60% in size
Target sequence (P51450 whole entry, looked up, the tested form may be a part): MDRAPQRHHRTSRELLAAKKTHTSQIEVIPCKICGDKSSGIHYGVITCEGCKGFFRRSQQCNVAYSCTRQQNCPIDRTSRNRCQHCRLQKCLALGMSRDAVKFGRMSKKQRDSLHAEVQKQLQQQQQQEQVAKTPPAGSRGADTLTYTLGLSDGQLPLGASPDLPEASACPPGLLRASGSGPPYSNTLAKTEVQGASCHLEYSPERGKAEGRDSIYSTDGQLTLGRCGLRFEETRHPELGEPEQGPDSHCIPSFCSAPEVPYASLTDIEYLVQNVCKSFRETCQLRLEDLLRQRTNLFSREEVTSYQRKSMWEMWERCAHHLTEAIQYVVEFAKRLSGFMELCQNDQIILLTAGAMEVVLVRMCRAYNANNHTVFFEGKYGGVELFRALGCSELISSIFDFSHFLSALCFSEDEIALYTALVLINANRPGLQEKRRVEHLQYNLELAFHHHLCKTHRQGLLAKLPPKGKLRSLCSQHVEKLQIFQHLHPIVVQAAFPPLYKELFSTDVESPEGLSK
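Using a luciferase readout, inhibitors were identified by reduced reporter activity in Drosophila cells coexpressing a copper-inducible Gal4–ROR gamma fusion and UAS-driven Photinus luciferase, incubated 20 hr after 700 uM copper sulfate.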
VP16 counter – counter-screen for ROR gamma inhibitors: Gal4-VP16 reporter. Drosophila S2 Gal4-VP16 UAS-luciferase, luminescence, 20 h. Potency, µM (doses to about 53.6 µM), inactives show top-dose activity, negative = inhibition, most hits filed as inhibitors. 310,000 compounds, 3.5% hits. AID 2546;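 note: Gal4-VP16 expression switched on by copper sulfate through the metallothionein promoter; potency is the fitted concentration of half-maximal effect; % is set by controls: 0 for no effect and ±100 for the full control effect; nearly all actives have a fitted effect of over 50% in size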
SW480 rereplic – inducers of DNA re-replication in SW480 colon cancer cells; 340,000 compounds, 1.8% hits; SW480 DNA re-replication, Hoechst DNA content imaging, 48 h; Potency, µM (series often up to 46.1 µM), for the others: at the highest dose re-replication activation, most hits filed as activators; note: potency is the fitted concentration of half-maximal effect; % of control where 0% means no effect; nearly all actives have a fitted effect of over 55% in size
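250 cells/well; 23 nL cpd via pin tool; 48 hr, 37 C, 5% CO2; Hoechst 40 min; imager read of total nuclear intensity, ex 405/em 500-530 nm.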
* marks the source's active call; other numbers are inactive results; i = inactive; ? = inconclusive; / = no result shown; [ ] = remark or other dose. Compounds with a hit are over-represented: about 11% of the library has one in this group of screens. Unless noted, calls come from the whole dose curve; as a rule, active = well fitted curve in the direction sought with a large enough effect; inconclusive = small, poorly fitted or top-dose-only effect, or another doubt; inactive = no such curve, though single readings can be large; an effect the other way counts as inactive or inconclusive.

SMILES	MCF10A rereplic	IL1B secr inh	RORgamma inh	VP16 counter	SW480 rereplic
CCCCCc1c(-c2ccc(OC)cc2)ncn1CCc1ccccc1OC	/	-94*	/	/	/
O=C(NNc1nc2cc3c(cc2s1)OCO3)c1ccccc1	9%	-17	5µM*	?	2%
CC(=O)Nc1cccc(NC(=O)c2cccc(Cl)c2)c1	/	13	/	/	/
CC(=O)Nc1cc2c(cc1C(=O)c1ccc(C)cc1)OCCO2	?	-14	-16%	23%	1%
CCn1ncc(Cl)c1C(=O)Nc1cc(Cl)ccc1Cl	-6%	0	-21%	4%	12%
C(=N\Nc1nc(-c2cccnc2)nc2ccccc12)/c1ccccc1	11%	/	?	-10%	0%
CC1CN(C(=O)c2cc(S(=O)(=O)N3CCCCC3)ccc2Cl)CC(C)O1 (centres undefined)	2%	33	/	/	1%
CCc1cc(C(c2ccc(OC)c(OC)c2)N2CCOCC2)c(NC(=O)c2ccccc2)s1 (centres undefined)	?	-124*	?	?	10%
CCOc1ccccc1NC(=O)C(=O)/C=C(\O)c1cc(OC)ccc1OC	-2%	76	?	?	-4%
CC(C)C(=O)Nc1ccc(-c2nc3ncccc3o2)cc1	17%	?	?	?	2%
CC1(c2nnc(-c3cccc(Cl)c3)o2)CC(c2ccc(OC(F)(F)F)cc2)=NO1 (centres undefined)	3%	7	-7%	-6%	1%
Cc1ccc(-c2csc3ncnc(SCc4ccc(C(=O)O)cc4)c23)cc1	?	2	2.8µM*	4.5µM*	1%
CCOC(=O)N1CCN(S(=O)(=O)c2ccc(C(=O)N(CCN(C)C)c3nc4ccc(CC)cc4s3)cc2)CC1	6%	-18	-22%	-3%	-1%
Cc1cc(NC(=O)CSc2nc3ccccc3c(=O)n2Cc2ccccc2)no1	8%	2	?	2%	-10%
C=C1CCN(C(CC(C)C)C(=O)Nc2nc3ccc(Cl)cc3s2)S(=O)(=O)c2ccccc21 (centres undefined)	/	/	-13%	-3%	/
Nn1c(Cc2ccc(Br)cc2)n[nH]c1=S	-2%	6	-37%	6%	-3%
CCCCNC(=S)Nc1ccc(C(F)(F)F)cc1	?	-94*	4.5µM*	13µM*	-5%
COc1ccc(C2NC(=S)NC(C)=C2C(=O)c2ccccc2)cc1OC (centres undefined)	?	-8	-33%	5%	23µM*
CC(=O)C(=O)O	/	/	28%	5%	/
Cc1cc(-n2c(C)c3c(C)nnc(C)c3c2C)ccc1N	21µM*	/	1%	-17%	?
Cc1ccc(NC(=S)NCC2CCCO2)cc1C (centres undefined)	-2%	7	?	10µM*	-21%
Oc1ccccc1N1CCN(c2ncnc3scc(-c4ccccc4)c23)CC1	21µM*	?	90%	-3%	?
COC(=O)CSc1ncnc2c1sc1nc3c(cc12)COC(C)(C)C3	-1%	-8	-24%	-24%	-3%
Cn1c(CN2CCCC2)nc2cc(NS(=O)(=O)c3ccc(Cl)cc3)ccc21	19%	-8	-17%	-9%	17%
CC(C)(C)C(=O)OCCNc1nc(-c2ccccc2)nc2ccccc12	1%	-54*	?	-11%	-9%
SMILES	MCF10A rereplic	IL1B secr inh	RORgamma inh	VP16 counter	SW480 rereplic
COc1cc(CC2COC(=O)C2(O)Cc2ccc(O)c(OC)c2)ccc1O (centres undefined)	-1%	40	?	7.1µM*	-2%
CC(=O)N1CCN(Cc2nc3cc(NC(=O)Cn4nc(C)c5ccccc5c4=O)ccc3n2C)CC1	27%	0	?	-10%	10%
COc1ccc(C2c3cc4c(cc3OC(N3CCOCC3)C2C)OCO4)c(OC)c1 (centres undefined)	2.9µM*	22	/	/	?
CC(C)(CCc1ccccn1)C(=O)C(CCc1ccccn1)CCc1ccccn1	0%	-55*	/	/	-4%
CCCc1nc2sc(C(=O)OCC)c(N)c2c2c1COC(C)(C)C2	3.3µM*	?	-1%	-6%	23%
COc1ccc(C)cc1NC(=S)NC(C)c1ccc(OC)c(OC)c1 (centres undefined)	2%	-26	2.8µM*	10µM*	-5%
S=C(NCC1CCCO1)Nc1ccccc1 (centres undefined)	-7%	-8	11µM*	-3%	0%
O=C(N/N=C/c1cn(CCOc2ccccc2)c2ccccc12)c1ccncc1	0%	14	6.3µM*	10µM*	-6%
O=c1ccn([C@@H]2O[C@H](CNCc3cccn3-c3ccncc3)[C@@H](O)[C@H]2O)c(=O)[nH]1	/	0	/	/	/
C=CCCCCCCCCc1nc(=S)[nH][nH]1	13%	22	13µM*	-3%	-2%
FC(F)(F)c1ccccc1Cc1c(-c2ccccc2)nc2ccc(Br)cn12	/	7	/	/	/
COc1cc(-c2nnc(NC(=O)CCS(=O)(=O)c3ccc(F)cc3)o2)cc(OC)c1OC	16µM*	6	/	/	23%
OCCCCCN=c1cc(-c2ccccc2)oc2ccc(Cl)cc12	26%	-103*	-3%	-4%	19%
CC1=CCC2C(=O)N(Cc3ccccc3)C(=O)C2C1 (centres undefined)	4%	8	-36%	-2%	-2%[9.22 µM]
Cc1cccc(NC(=O)c2cc(-c3cc(C)cc(C)c3O)n[nH]2)c1	8%	-54*	-11%	-23%	?
Cc1ccc(/C=C/c2ccc3cccc(O)c3n2)s1	25%	-16	14µM*	?	?
COc1ccc(OC)c(NC(=O)c2cc(-c3cc(C)cc(C)c3O)n[nH]2)c1	?	-1	-24%	?	20%
COC(=O)c1ccc(C(=O)OC)c(NC(=S)N2CCN(c3ccccc3F)CC2)c1	0%	21	?	-3%	-3%
COc1ccc(OC)c(NC(=O)COc2ccc3c(c2)CCC3)c1	5%	-15	/	/	-36%
COc1cc(NC(=S)Nc2ccccn2)c(OC)cc1Cl	0%	30	1.3µM*	7.1µM*	0%
COc1ccc(/C=C2\CCc3c2nc2ccccc2c3C(=O)O)cc1OC	?	0	8.9µM*	11µM*	4%
Cc1cc(C)c2nc(NC(=O)c3ccc([N+](=O)[O-])o3)sc2c1	?	?	-21%	1%	2%
COc1ccc(OC)c(NC(=O)C2(C)CCN2C(=O)CC2CC2)c1 (centres undefined)	/	21	/	/	/
